About 83,000 compounds went through this panel and 20% of them were active in at least one assay; those are over-represented in the sample as a whole.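 Interpretation: 100, growth as untreated; towards 0, rising growth inhibition; 0, no net growth; 0 to -100, cell death. Compounds scoring below 10 were considered active.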 Unmarked numbers belong to inactive results. Activity calls are given as the source filed them.
What was measured:
Test in all cases: NCI-60 one-dose screen, 48 h (100 = growth as untreated, 0 = no growth, -100 = all killed)
Conditions in all cases: 10 µM unless noted
NCI-H23 lung = tested on: NCI-H23 lung
NCI-H226 lung = tested on: NCI-H226 lung
NCI-H322M lung = tested on: NCI-H322M lung
HOP-62 NSCLC = tested on: HOP-62 NSCLC
NCI-H460 lung = tested on: NCI-H460 lung
HOP-92 NSCLC = tested on: HOP-92 NSCLC
NCI-H522 lung = tested on: NCI-H522 lung
A549/ATCC NSCLC = tested on: A549/ATCC NSCLC
786-0 renal = tested on: 786-0 renal
COLO 205 colon = tested on: COLO 205 colon
DU-145 prostate = tested on: DU-145 prostate
K-562 leukemia = tested on: K-562 leukemia
MALME-3M melanoma = tested on: MALME-3M melanoma
MDA-MB-231 breast = tested on: MDA-MB-231 breast
RXF 393 renal = tested on: RXF 393 renal
SF-268 CNS = tested on: SF-268 CNS
SF-295 CNS = tested on: SF-295 CNS
SF-539 CNS = tested on: SF-539 CNS
UACC-257 melanoma = tested on: UACC-257 melanoma
M14 melanoma = tested on: M14 melanoma

Compound | growth (NCI-H23 lung) | growth (NCI-H226 lung) | growth (NCI-H322M lung) | growth (HOP-62 NSCLC) | growth (NCI-H460 lung) | growth (HOP-92 NSCLC) | growth (NCI-H522 lung) | growth (A549/ATCC NSCLC) | growth (786-0 renal) | growth (COLO 205 colon) | growth (DU-145 prostate) | growth (K-562 leukemia) | growth (MALME-3M melanoma) | growth (MDA-MB-231 breast) | growth (RXF 393 renal) | growth (SF-268 CNS) | growth (SF-295 CNS) | growth (SF-539 CNS) | growth (UACC-257 melanoma) | growth (M14 melanoma)
COc1cccc(NC(=O)Nc2ccc(Nc3ncnc4sc5c(c34)CCN(C(=O)CCl)C5)cc2)c1 | 96.7% | 88.9% | 96.8% | 88.7% | 98.1% | 97.1% | 71.6% | 91% | 103% | 104% | 118% | 91.3% | 116% | 92.7% | 99.1% | 91.3% | 98.1% | 106% | 93.4% | 101%
Cn1ncc(Cl)c1-c1cc(C(=O)N[C@H](CN)Cc2ccc(F)c(F)c2)oc1Cl | 11.3% | 11.8% | 18.8% | -49.4% (active) | 2.97% (active) | -58.5% (active) | -66.7% (active) | -53.4% (active) | -46.7% (active) | -77.9% (active) | 19.1% | -32.7% (active) | -78.6% (active) | -43.8% (active) | -52.6% (active) | 23.1% | -65.8% (active) | -75.1% (active) | -89.4% (active) | -78.5% (active)
Cc1cnc(NC(=O)Nc2cc(Br)c(C)cc2OC[C@@H]2CNCCO2)cn1 | 15% | 51.2% | 34.3% | 12.5% | 4.27% (active) | 35% | -16.4% (active) | 17.5% | 2.83% (active) | 3.34% (active) | 24% | -42.2% (active) | -48.1% (active) | 22.2% | -14.8% (active) | 33.6% | 4.01% (active) | -75.8% (active) | -76.8% (active) | -84.5% (active)
NC1(c2ccc(-c3nc4ccn5c(=O)[nH]nc5c4cc3-c3ccccc3)cc2)CCC1 | 73.5% | 67.7% | 59.2% | 50.3% | 23.6% | 23.2% | 5.02% (active) | 32.8% | 9.74% (active) | -19.8% (active) | 60.9% | -16.8% (active) | -70.8% (active) | 37.4% | -21.7% (active) | 52.3% | -65.5% (active) | -80.9% (active) | -67.6% (active) | -66.5% (active)
CN1CC[C@H](c2c(O)cc(O)c3c(=O)cc(-c4ccccc4Cl)oc23)[C@H](O)C1 | -17.3% (active) | 3.69% (active) | -5.32% (active) | -17.2% (active) | 3.22% (active) | -6.87% (active) | -23.9% (active) | 5.9% (active) | 7.41% (active) | -55% (active) | 9.08% (active) | 6.14% (active) | -45.3% (active) | 1.35% (active) | -65.5% (active) | 4.21% (active) | 8.48% (active) | -28% (active) | -23.8% (active) | -50.1% (active)
CNC(=O)c1cccc2cc(Oc3ccnc4cc(OCC5(N)CC5)c(OC)cc34)ccc12 | 63.9% | 47.1% | 74.3% | 51.7% | 56% | 64.6% | 46.3% | 57.4% | 76.8% | 58% | 77.7% | 19.5% | 74.3% | 60.8% | 39.8% | 52.4% | 58.4% | 12.6% | 90.2% | 56.1%
C[C@@]1(C(=O)Nc2ccc(F)nc2)CCCN1c1nc(Nc2cc(C3CC3)[nH]n2)c2cccn2n1 | 20.5% | 30.1% | 15.3% | 11.3% | 14.5% | -45.5% (active) | 40.9% | 21.9% | 5.48% (active) | -49.3% (active) | 38.9% | 27.3% | 55.3% | 20.7% | -45.9% (active) | 15.5% | -13.2% (active) | 16.3% | 22.1% | 21.6%
CS(=O)(=O)CCNCc1ccc(-c2ccc3ncnc(Nc4ccc(OCc5cccc(F)c5)c(Cl)c4)c3c2)o1 | 25.9% | 54.7% | 13.8% | 19.2% | -58% (active) | -1.7% (active) | -44.5% (active) | -39.4% (active) | -63.7% (active) | -27.2% (active) | 12% | -22.7% (active) | -80.3% (active) | -62.8% (active) | -73.9% (active) | 8.76% (active) | -7.05% (active) | -91% (active) | -94.1% (active) | -64.5% (active)
CC(C)(C)c1cnc(CSc2cnc(NC(=O)C3CCNCC3)s2)o1 | -22.2% (active) | 3.09% (active) | 5.62% (active) | -16.2% (active) | 2.67% (active) | -8.65% (active) | -24.8% (active) | 1.61% (active) | 12% | -45.3% (active) | 7.26% (active) | 4.07% (active) | -41.1% (active) | 6.82% (active) | -51.5% (active) | 12% | 11.6% | -33.1% (active) | -25.5% (active) | -58.6% (active)
CCOc1cc2ncc(C#N)c(Nc3ccc(F)c(Cl)c3)c2cc1NC(=O)/C=C/CN(C)C | -28.5% (active) | -56.5% (active) | 0.98% (active) | -27.7% (active) | -44% (active) | -30% (active) | -57.5% (active) | -30.6% (active) | -68.5% (active) | -83.2% (active) | -56.6% (active) | -16.4% (active) | -77.5% (active) | -38.8% (active) | -83% (active) | -19.9% (active) | 9.82% (active) | -85.9% (active) | -63% (active) | -83.1% (active)
FC(F)c1nc2ccccc2n1-c1nc(N2CCOCC2)nc(N2CCOCC2)n1 | 0.202% (active) | -3.17% (active) | -22.6% (active) | -15.1% (active) | 7.27% (active) | -32.2% (active) | -1.95% (active) | -17.2% (active) | -32.8% (active) | -25.1% (active) | 6.49% (active) | 13.1% | -26.7% (active) | 15.7% | -44.5% (active) | 2.79% (active) | -44.6% (active) | -45.3% (active) | -27.3% (active) | 3% (active)
CC(=O)C1=C(C)NC(SCc2nnc(-c3ccc(C)cc3)o2)=NC1c1ccc(F)cc1 (stereo not given) | 95.2% | 89.6% | 92.8% | 95.2% | 106% | 96.4% | 85.9% | 91.2% | 84.6% | 115% | 107% | 100% | 98% | 93.6% | 103% | 111% | 108% | 93.4% | 111% | 96%
COc1ccc(-c2cc3c(C)nc(N)nc3n(C3CCC(OCCO)CC3)c2=O)cn1 (stereo not given) | 15% | -0.55% (active) | -36.4% (active) | -21.9% (active) | 6.78% (active) | -32.2% (active) | -1.92% (active) | -38.4% (active) | -24.1% (active) | -61.1% (active) | 7.64% (active) | 24% | -34% (active) | 5.08% (active) | -50.9% (active) | 4.36% (active) | -57.7% (active) | -62.4% (active) | -35.9% (active) | 0.206% (active)
CO[C@@H](C(=O)N1Cc2[nH]nc(NC(=O)c3ccc(N4CCN(C)CC4)cc3)c2C1)c1ccccc1 | 36.8% | 37.3% | -0.392% (active) | -6.89% (active) | 4.44% (active) | -63.8% (active) | 12.6% | 19.1% | 10.7% | -88.2% (active) | 17.6% | 6.59% (active) | 48.6% | 9.92% (active) | -36.4% (active) | 1.17% (active) | 31.7% | -4.34% (active) | 14.2% | 35.8%
CO[C@H](C(=O)N[C@@H](CCCCNC(=O)OCc1ccccc1)C(=O)OC(C)(C)C)[C@@H]1Cc2cc3cc(OC4CC(OC5CC(O)C(O)C(C)O5)C(O)C(C)O4)c(C)c(O)c3c(O)c2C(=O)[C@H]1OC1CC(OC2CC(OC3CC(C)(O)C(O)C(C)O3)C(O)C(C)O2)C(O)C(C)O1 (stereo not given in full) | -42.6% (active) | -75.5% (active) | 20.2% | -15% (active) | -17.6% (active) | -82.6% (active) | -16% (active) | -25.7% (active) | -89.8% (active) | -20.7% (active) | 26.5% | 5.35% (active) | -69.4% (active) | -71.8% (active) | -85.9% (active) | -61.5% (active) | -89.5% (active) | -32% (active) | -5.47% (active) | -69.8% (active)

— PubChem BioAssay (NCI)
